# Test results published in article PMC5540273 (PLoS ONE, 2017).
# Tests used:
# Settings in all cases: concentration: 1 μM, replicates: in singlicate; n = 1
# NEK11 = system: NEK11
# NEK1 = system: NEK1
# NEK2 = system: NEK2
# NEK3 = system: NEK3
# NEK4 = system: NEK4
# NEK5 = system: NEK5
# NEK6 = system: NEK6
# NEK7 = system: NEK7
# NEK9 = system: NEK9
# NIK = system: T1, NIK
# T1 construct: gene MAP3K14
# 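Note: KINOMEscan kinase panel screen.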
compound,measurement,setting,value
CN(c1ccc2c(c1)nc(NCc1ccccc1)n2C)c1ccnc(Nc2ccc(CS(C)(=O)=O)cc2)n1.Cl [GW811603],%Inh,NEK11,0%
same,%Inh,NEK1,0%
same,%Inh,NEK2,0%
same,%Inh,NEK3,20%
same,%Inh,NEK4,0%
same,%Inh,NEK5,0%
same,%Inh,NEK6,60%
same,%Inh,NEK7,8%
same,%Inh,NEK9,55%
same,%Inh,NIK,33%
CCn1cnc2c(NCc3ccccc3)ncnc21 [SKF-96418],%Inh,NEK11,0%
same,%Inh,NEK1,0%
same,%Inh,NEK2,0%
same,%Inh,NEK3,24%
same,%Inh,NEK4,0%
same,%Inh,NEK5,0%
same,%Inh,NEK6,0%
same,%Inh,NEK7,0%
same,%Inh,NEK9,0%
same,%Inh,NIK,32%
Cl.N#CCc1ccc(Nc2nccc(Nc3ccc(Oc4ccccc4)cc3)n2)cc1 [GW639905],%Inh,NEK11,0%
same,%Inh,NEK1,0%
same,%Inh,NEK2,5%
same,%Inh,NEK3,0%
same,%Inh,NEK4,16%
same,%Inh,NEK5,24%
same,%Inh,NEK6,0%
same,%Inh,NEK7,0%
same,%Inh,NEK9,0%
same,%Inh,NIK,0%
Fc1cc(Cl)ccc1Nc1ccnc2cc(-c3ccc(CN4CCOCC4)o3)ccc12 [GW560109],%Inh,NEK11,0%
same,%Inh,NEK1,0%
same,%Inh,NEK2,13%
same,%Inh,NEK3,0%
same,%Inh,NEK4,15%
same,%Inh,NEK5,1%
same,%Inh,NEK6,0%
same,%Inh,NEK7,3%
same,%Inh,NEK9,0%
same,%Inh,NIK,4%
COc1ccc(C2=C(Nc3cccc(O)c3)C(=O)NC2=O)cc1 [SB-390766],%Inh,NEK11,19%
same,%Inh,NEK1,0%
same,%Inh,NEK2,0%
same,%Inh,NEK3,18%
same,%Inh,NEK4,5%
same,%Inh,NEK5,34%
same,%Inh,NEK6,0%
same,%Inh,NEK7,0%
same,%Inh,NEK9,0%
same,%Inh,NIK,6%
O=C(O)C(F)(F)F.O=c1[nH]ccc2nc(N[C@@H]3CCNC3)nc(Nc3cc(Cl)cc(Cl)c3)c12 [GSK2188764],%Inh,NEK11,0%
same,%Inh,NEK1,28%
same,%Inh,NEK2,23%
same,%Inh,NEK3,23%
same,%Inh,NEK4,17%
same,%Inh,NEK5,14%
same,%Inh,NEK6,0%
same,%Inh,NEK7,13%
same,%Inh,NEK9,25%
same,%Inh,NIK,64%
Cc1ccc(NC(=O)c2ccc(Cl)c(Cl)c2)cc1-c1ccc(C(=O)Nc2ccncc2)cc1 [GSK1398460],%Inh,NEK11,0%
same,%Inh,NEK1,16%
same,%Inh,NEK2,2%
same,%Inh,NEK3,16%
same,%Inh,NEK4,0%
same,%Inh,NEK5,0%
same,%Inh,NEK6,0%
same,%Inh,NEK7,0%
same,%Inh,NEK9,7%
same,%Inh,NIK,0%
CC(=O)Nc1cn2nc(Oc3cccc(NC(=O)c4cccc(C(F)(F)F)c4)c3)ccc2n1,%Inh,NEK11,0%
same,%Inh,NEK1,0%
same,%Inh,NEK2,0%
same,%Inh,NEK3,8%
same,%Inh,NEK4,0%
same,%Inh,NEK5,8%
same,%Inh,NEK6,3%
same,%Inh,NEK7,0%
same,%Inh,NEK9,0%
same,%Inh,NIK,0%
